Experimental data from the supplement of paper PMC6555819.

System: PPARg homodimer (NR concentration 180 nM)
Assay: PBM binding z-score (relative to random genomic background probes); higher = stronger binding; sequences stand for … in GC…GCGATTGACAGCGTAGAATGAAGG
Procedure, shortened: (§1)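 Random background probes are the reference for binding z-scores. These scores derive from regression-normalized fluorescence on custom Agilent 4×180K protein-binding microarrays incubated 1 h with ligand-free nuclear receptor dimers. Binding was detected with antibodies against each partner (one per run).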

Sequence	PBM binding z-score
TCTCGGAGGACACGAAAGGCCAGAGCTCGACATC	-0.541
TGTCAAAGTTCAAAGGTAACGGAAGTATCCACAC	3.69
GCTGCTAGATCAGGTTGGTCAGCTAACGGGTACG	-0.314
TCATATAGGTAAATCCTAGGTGAAAGTCCGATCT	-0.358
GCTTACGGGTCAAAGGCTATAGCATGAATAGAAT	1.36
TCAAGTAGGTTAGGGGCATTCAGAATGGCGTCGA	1.35
ATCTCAAGGTAACAAGTTCAGTGAAAGAGAGGAC	1.41
CCGACTGGGGCAGAAAGGTTACTATACCATCCGG	0.373
CTCGAAAGGTCGTGCTCAGGTGCGTATACCAAAC	0.856
CCGACTGGGGCATAAGGGTACCATAAGCCAGCCC	-0.201
TGTCAAAGTTGAAAGGTAACGTAAGTATCCACAC	0.376
TCGAGTAGGTAAGGGGCATTCAGAATGGCGTCGA	0.148
CCTACTGGGCCATTCAGAGGTCATTGGTCATATG	1.61
CAAACTAGGTCAAAGTCAAAGTCGGTTTGTGCCA	1.7
CAAACTAGGTCAAGAGGTCAACGTCCGCTTCCCG	8.6
CATACAGGGTCAGCTAGGCCAGAGTCGGGACGGC	2.62
GCTTGTATATCAAGGTTAAGAAAGACTAAGCTAA	-0.0686
ATATGTAGGTTAGCGGGTCATTCAGTTTGCGCAT	2.58
CGTCCAAGGTCGATGCTAGGTCAGTGAAAGCATT	1.54
GCAGACAGGTGAAACGCAGGTTACTCAGGGTGGC	-0.435

Sequence	PBM binding z-score
CGTCCAAGGTCATAGTAGGTCAGTGAAGACAGAT	2.97
ATCTCTAGGTAAGACTCAGTTCTGTGAAGAACGC	0.76
TCTCCTAGGTCAACGATGGTCAGCTAATCTGCTA	2.22
GGAATGAGGGCATTCGAGTTGATAGCATGGCGAT	0.811
GGAACGAGGGCAAGTTGAGAGCAGAGTTTGATGG	0.391
TCTTGTAAATCAACAGGAGGTTAAGAAAGATCGA	0.585
CTACCAAGGTGAACAAGATCGTTGATTACTATTC	0.484
ATCTGTAGGTAACAAGTTCAGTGAAAGAGAGGAC	1.16
CCGAGCAGGTTATGGGGCATTCAGGCAACGGTGA	0.261
GGAACGTGGGCAAGTTGATAGCAGAGTTTGATGG	-0.313
TCGGGTAGGTTAGGGGCATTCAGAATGGCGTCGA	1.38
ACTGGGAGGACAAAGGTCAGAGCTACGCCAGTGA	4.03
CGTCCAAGGTCTATGCTAGGTCAGTGAAAGCATT	0.128
TCGAGAAGGTTACCAATGGGGCATTCAGCTTTCT	0.132
GCATATAGGTAATACAAGCTGAAAGTCCGATTGT	0.219
TCTTGTAGATCAACAAGAGGTTAAGAAAGATCGA	-0.0436
ACTAGCAGGCCATGGGTCACTCAAGATTAGTCCG	0.473
CGAACTAGGTAAGAACAGGACAGTGAAGGATGAT	0.00147
ACTAGTTCGTCAGCTGAGGTCACACACAATTCGG	2.47
TAGCCTGGGTCATTGGGCCAGTATAGTACGCATC	0.764

System: PXR:RXRa (NR concentration 270 nM, RXRa partner concentration 90 nM)
Assay: as above
Procedure, shortened: as §1

Sequence	PBM binding z-score
TCTCGGAGGACACGAAAGGCCAGAGCTCGACATC	-0.141
TGTCAAAGTTCAAAGGTAACGGAAGTATCCACAC	5.74
GCTGCTAGATCAGGTTGGTCAGCTAACGGGTACG	-0.686
TCATATAGGTAAATCCTAGGTGAAAGTCCGATCT	0.68
GCTTACGGGTCAAAGGCTATAGCATGAATAGAAT	3.22
TCAAGTAGGTTAGGGGCATTCAGAATGGCGTCGA	1
ATCTCAAGGTAACAAGTTCAGTGAAAGAGAGGAC	1.88
CCGACTGGGGCAGAAAGGTTACTATACCATCCGG	0.533
CTCGAAAGGTCGTGCTCAGGTGCGTATACCAAAC	3.09
CCGACTGGGGCATAAGGGTACCATAAGCCAGCCC	-0.472
TGTCAAAGTTGAAAGGTAACGTAAGTATCCACAC	1.38
TCGAGTAGGTAAGGGGCATTCAGAATGGCGTCGA	-0.173
CCTACTGGGCCATTCAGAGGTCATTGGTCATATG	4.57
CAAACTAGGTCAAAGTCAAAGTCGGTTTGTGCCA	1.63
CAAACTAGGTCAAGAGGTCAACGTCCGCTTCCCG	6.18
CATACAGGGTCAGCTAGGCCAGAGTCGGGACGGC	2.15
GCTTGTATATCAAGGTTAAGAAAGACTAAGCTAA	0.625
ATATGTAGGTTAGCGGGTCATTCAGTTTGCGCAT	3.07
CGTCCAAGGTCGATGCTAGGTCAGTGAAAGCATT	2.04
GCAGACAGGTGAAACGCAGGTTACTCAGGGTGGC	0.076

Sequence	PBM binding z-score
CGTCCAAGGTCATAGTAGGTCAGTGAAGACAGAT	5.67
ATCTCTAGGTAAGACTCAGTTCTGTGAAGAACGC	0.28
TCTCCTAGGTCAACGATGGTCAGCTAATCTGCTA	2.36
GGAATGAGGGCATTCGAGTTGATAGCATGGCGAT	4.13
GGAACGAGGGCAAGTTGAGAGCAGAGTTTGATGG	0.927
TCTTGTAAATCAACAGGAGGTTAAGAAAGATCGA	1.13
CTACCAAGGTGAACAAGATCGTTGATTACTATTC	0.24
ATCTGTAGGTAACAAGTTCAGTGAAAGAGAGGAC	1.58
CCGAGCAGGTTATGGGGCATTCAGGCAACGGTGA	-0.112
GGAACGTGGGCAAGTTGATAGCAGAGTTTGATGG	-0.46
TCGGGTAGGTTAGGGGCATTCAGAATGGCGTCGA	1.67
ACTGGGAGGACAAAGGTCAGAGCTACGCCAGTGA	4.16
CGTCCAAGGTCTATGCTAGGTCAGTGAAAGCATT	0.421
TCGAGAAGGTTACCAATGGGGCATTCAGCTTTCT	0.773
GCATATAGGTAATACAAGCTGAAAGTCCGATTGT	-0.13
TCTTGTAGATCAACAAGAGGTTAAGAAAGATCGA	1.27
ACTAGCAGGCCATGGGTCACTCAAGATTAGTCCG	0.85
CGAACTAGGTAAGAACAGGACAGTGAAGGATGAT	-0.257
ACTAGTTCGTCAGCTGAGGTCACACACAATTCGG	5.11
TAGCCTGGGTCATTGGGCCAGTATAGTACGCATC	1.44
